{"source": "ChEMBL document CHEMBL4513141", "about": "“CO-ADD screening of NIH (USA) - Clinical Collection” (2021)", "note": "Potency and affinity values are given separately."}
{"test_system": "Candida albicans", "conditions": "20 µM", "units": {"Inhibition": "%"}}
{"smiles": "CC[C@H]1OC(=O)[C@H](C)C(=O)[C@H](C)[C@@H](O[C@@H]2O[C@H](C)C[C@H](N(C)C)[C@H]2O)[C@](C)(OC)C[C@@H](C)C(=O)[C@H](C)[C@@H]2N(CCCCn3cnc(-c4cccnc4)c3)C(=O)O[C@@]21C", "Inhibition": 0.39}
{"smiles": "C[C@H](N[C@@H](CCc1ccccc1)C(=O)O)C(=O)N1CCC[C@H]1C(=O)O", "note": "[ENALAPRILAT ANHYDROUS]", "Inhibition": 2.99}
{"smiles": "CNCCCC12CCC(c3ccccc31)c1ccccc12.Cl", "note": "[MAPROTILINE HYDROCHLORIDE]", "Inhibition": 3.58}
{"smiles": "O=C1CN(/N=C/c2ccc(-c3ccc([N+](=O)[O-])cc3)o2)C(=O)[N-]1.[Na+]", "note": "[DANTROLENE SODIUM]", "Inhibition": 0.63}
{"smiles": "COc1ccccc1OCCNCC(O)COc1cccc2[nH]c3ccccc3c12", "note": "(configuration not stated) [CARVEDILOL]", "Inhibition": 1.69}
{"test_system": "Cryptococcus neoformans", "conditions": "Concentration 20 uM; ASSAY_TEST Inhibition of Fungal Growth; detection method Resazurin; Absorption (OD600-OD570); plate type 384well; NBS; CORNING #3640", "units": {"Inhibition": "%"}}
{"smiles": "CCCCC[C@H](O)/C=C/[C@H]1[C@H](O)CC(=O)[C@@H]1CCCCCCC(=O)O", "note": "[ALPROSTADIL]", "Inhibition": 2.52}
{"smiles": "CC(=O)CCCCn1cnc2c1c(=O)n(C)c(=O)n2C", "note": "[LOMIFYLLINE]", "Inhibition": -0.96}
{"smiles": "CCCc1nc2c(C)cc(-c3nc4ccccc4n3C)cc2n1Cc1ccc(-c2ccccc2C(=O)O)cc1", "Inhibition": -31}
{"smiles": "OC[C@H]1O[C@@H](Oc2cc(O)cc(/C=C/c3ccc(O)cc3)c2)[C@H](O)[C@@H](O)[C@@H]1O", "note": "[PICEID]", "Inhibition": -0.2}
{"smiles": "CC(=O)[C@@]1(O)CC[C@H]2[C@@H]3C[C@H](C)C4=CC(=O)CC[C@]4(C)[C@H]3CC[C@@]21C", "Inhibition": -0.94}
{"smiles": "O=C1[C@H](CC[C@H](O)c2ccc(F)cc2)[C@@H](c2ccc(O)cc2)N1c1ccc(F)cc1", "note": "[EZETIMIBE]", "Inhibition": -1.78}
{"smiles": "CC(C)(C)NCC(O)COc1cccc2c1CC(O)C(O)C2", "note": "(configuration not stated) [NADOLOL]", "Inhibition": -8.66}
{"smiles": "C=C1/C(=C\\C=C2/CCC[C@]3(C)[C@@H]([C@H](C)/C=C/[C@@H](O)C4CC4)CC[C@@H]23)C[C@@H](O)C[C@@H]1O", "note": "[CALCIPOTRIENE]", "Inhibition": 0.21}
{"smiles": "CN(C)CCCSc1ccccc1NC(=O)/C=C/c1ccccc1.Cl.O", "Inhibition": -8.97}
{"smiles": "CN(C/C=C/C#CC(C)(C)C)Cc1cccc2ccccc12.Cl", "note": "[TERBINAFINE HYDROCHLORIDE]", "Inhibition": 35.41}
{"smiles": "CCCCC(=O)N(Cc1ccc(-c2ccccc2-c2nnn[nH]2)cc1)[C@H](C(=O)O)C(C)C", "Inhibition": -1.97}
{"smiles": "CCCCC1=NC2(CCCC2)C(=O)N1Cc1ccc(-c2ccccc2-c2nnn[nH]2)cc1", "note": "[IRBESARTAN]", "Inhibition": 0.28}
{"smiles": "CC(=CCC1=C(C)C(=O)c2ccccc2C1=O)CCCC(C)CCCC(C)CCCC(C)C", "note": "(configuration not stated)", "Inhibition": 1.23}
{"smiles": "CC(N/C(=N\\C#N)Nc1ccncc1)C(C)(C)C.O", "note": "(configuration not stated)", "Inhibition": -6.76}
{"smiles": "CN(C)[C@@H]1C(=O)C(C(=O)NCN2CCCC2)=C(O)[C@@]2(O)C(O)=C3C(=O)c4c(O)cccc4[C@@](C)(O)C3CC12", "note": "(some centres not stated)", "Inhibition": -8.19}
{"smiles": "CCN(CC)CC1CCCCN1CC(=O)N1c2ccccc2C(=O)Nc2cccnc21", "note": "(configuration not stated) [OTENZEPAD]", "Inhibition": 3.45}
{"smiles": "CCCN1CCCC[C@H]1C(=O)Nc1c(C)cccc1C.Cl", "note": "[ROPIVACAINE HYDROCHLORIDE]", "Inhibition": -6.59}
{"smiles": "Cl.Nc1c2c(nc3ccccc13)CCCC2", "note": "[TACRINE HYDROCHLORIDE]", "Inhibition": -5.28}
{"smiles": "CCC(=O)OCC(=O)[C@@]1(OC(=O)CC)[C@@H](C)C[C@H]2[C@@H]3CCC4=CC(=O)C=C[C@]4(C)[C@@]3(Cl)[C@@H](O)C[C@@]21C", "note": "[BECLOMETHASONE DIPROPIONATE]", "Inhibition": 1.67}
{"smiles": "CN(C)CCC[C@@]1(c2ccc(F)cc2)OCc2cc(C#N)ccc21.O=C(O)C(=O)O", "note": "[ESCITALOPRAM OXALATE]", "Inhibition": -10.38}
{"smiles": "Nc1ncnc2c1ncn2[C@@H]1O[C@H](CO)[C@@H](O)[C@@H]1O", "note": "[VIDARABINE]", "Inhibition": 1.72}
{"smiles": "CC1(C)O[C@@H]2C[C@H]3[C@@H]4C[C@H](F)C5=CC(=O)C=C[C@]5(C)[C@@]4(F)[C@@H](O)C[C@]3(C)[C@]2(C(=O)CO)O1", "note": "[FLUOCINOLONE ACETONIDE]", "Inhibition": 6.47}
{"smiles": "CN1C(=O)CC[C@H]1c1cccnc1", "note": "[COTININE]", "Inhibition": -1.87}
{"smiles": "CSc1nc2cc(Cl)c(Oc3cccc(Cl)c3Cl)cc2[nH]1", "note": "[TRICLABENDAZOLE]", "Inhibition": -2.96}
{"smiles": "CC1(C)O[C@@H]2C[C@H]3[C@@H]4C[C@H](F)C5=CC(=O)C=C[C@]5(C)[C@H]4[C@@H](O)C[C@]3(C)[C@]2(C(=O)CO)O1", "note": "[FLUNISOLIDE]", "Inhibition": -6.19}
{"smiles": "Cl.Clc1ccc2nsnc2c1NC1=NCCN1", "note": "[TIZANIDINE HYDROCHLORIDE]", "Inhibition": -1.24}
{"smiles": "CCOC(=O)[C@@H](CCc1ccccc1)N[C@@H](C)C(=O)N1CCC[C@H]1C(=O)O.O=C(O)/C=C\\C(=O)O", "Inhibition": -1.23}
{"smiles": "CC(C)C[C@H](NC(=O)[C@@H](O)[C@H](N)Cc1ccccc1)C(=O)O", "note": "[UBENIMEX]", "Inhibition": -0.18}
{"smiles": "O=C(O)c1cc(-c2ccc(F)cc2F)ccc1O", "note": "[DIFLUNISAL]", "Inhibition": -3.56}
{"smiles": "CCCCc1nc(Cl)c(CO)n1Cc1ccc(-c2ccccc2-c2nnn[n-]2)cc1.[K+]", "note": "[LOSARTAN POTASSIUM]", "Inhibition": -3.04}
{"smiles": "O=C(CCCN1CC=C(n2c(=O)[nH]c3ccccc32)CC1)c1ccc(F)cc1", "note": "[DROPERIDOL]", "Inhibition": -8.67}
{"smiles": "CN[C@@H]1[C@H](O)[C@H](NC)[C@H]2O[C@@]3(O)C(=O)C[C@@H](C)O[C@H]3O[C@@H]2[C@H]1O.Cl.Cl.Cl.O.O.O", "Inhibition": -1.83}
{"smiles": "CC[C@H]1OC(=O)[C@H](C)C(=O)[C@H](C)[C@@H](O[C@@H]2O[C@H](C)C[C@H](N(C)C)[C@H]2O)[C@](C)(OC)C[C@@H](C)C(=O)[C@H](C)[C@@H]2N(CCCCn3cnc(-c4cccnc4)c3)C(=O)O[C@@]21C", "Inhibition": -1.28}
{"smiles": "C[C@H](N[C@@H](CCc1ccccc1)C(=O)O)C(=O)N1CCC[C@H]1C(=O)O", "note": "[ENALAPRILAT ANHYDROUS]", "Inhibition": 1.01}
{"smiles": "CNCCCC12CCC(c3ccccc31)c1ccccc12.Cl", "note": "[MAPROTILINE HYDROCHLORIDE]", "Inhibition": -10.89}
{"smiles": "O=C1CN(/N=C/c2ccc(-c3ccc([N+](=O)[O-])cc3)o2)C(=O)[N-]1.[Na+]", "note": "[DANTROLENE SODIUM]", "Inhibition": 5.43}
{"smiles": "COc1ccccc1OCCNCC(O)COc1cccc2[nH]c3ccccc3c12", "note": "(configuration not stated) [CARVEDILOL]", "Inhibition": 1.85}
